We go through 27 compounds from PubChem BioAssay AID2796 (The Scripps Research Institute Molecular Screening Center, 2010).

About 8,000 (2.5%) of roughly 320,000 compounds were called active. The list comes from a sample in which actives are over-represented; it also holds similar structures and randomly drawn compounds. Unmarked numbers belong to inactive results. Rule as the data show it: active = activation above about 47%; inactive = the rest.

Chain of Aryl hydrocarbon receptor (Homo sapiens) (P35869 whole entry, looked up): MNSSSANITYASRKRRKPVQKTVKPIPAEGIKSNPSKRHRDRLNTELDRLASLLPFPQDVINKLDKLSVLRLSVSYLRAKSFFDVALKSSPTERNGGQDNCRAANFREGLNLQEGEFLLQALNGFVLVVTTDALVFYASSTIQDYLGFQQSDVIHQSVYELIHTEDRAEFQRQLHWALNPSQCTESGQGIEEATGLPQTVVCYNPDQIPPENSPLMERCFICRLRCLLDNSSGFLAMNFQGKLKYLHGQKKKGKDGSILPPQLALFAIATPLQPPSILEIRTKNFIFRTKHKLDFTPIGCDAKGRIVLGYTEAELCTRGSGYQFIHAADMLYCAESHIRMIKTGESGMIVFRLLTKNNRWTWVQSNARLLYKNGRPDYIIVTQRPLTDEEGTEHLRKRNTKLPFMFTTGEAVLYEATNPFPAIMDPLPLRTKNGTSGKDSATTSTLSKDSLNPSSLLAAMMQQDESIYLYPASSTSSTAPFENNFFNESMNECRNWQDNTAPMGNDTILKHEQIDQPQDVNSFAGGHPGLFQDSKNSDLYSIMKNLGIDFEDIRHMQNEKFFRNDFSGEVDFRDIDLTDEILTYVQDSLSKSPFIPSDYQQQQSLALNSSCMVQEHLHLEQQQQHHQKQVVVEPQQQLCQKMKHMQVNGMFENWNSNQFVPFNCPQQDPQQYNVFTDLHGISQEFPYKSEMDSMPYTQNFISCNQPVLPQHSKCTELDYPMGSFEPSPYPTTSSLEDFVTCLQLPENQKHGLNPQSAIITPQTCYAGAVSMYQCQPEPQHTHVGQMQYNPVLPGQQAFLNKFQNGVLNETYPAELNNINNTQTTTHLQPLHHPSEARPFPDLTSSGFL

The experiment concerns the target Aryl hydrocarbon receptor (Homo sapiens) (UniProt P35869). Briefly: AHR activators, primary screen, cell-based, luminescence, luciferase reporter, human (AID 2796).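 Also: 0% = vehicle wells and 100% = reference agonist.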 Particulars: AHR-responsive luciferase reporter cells, at 5 µM, hits give high values.
With `C[C@@H]1CN([C@H](C)CO)C(=O)c2cc(NC(=O)NC3CCCCC3)ccc2O[C@H]1CN(C)S(C)(=O)=O`, the activation was -0.98%.

For `COCC1CCCN(Cc2cn[nH]c2-c2cc3ccccc3o2)C1` (configuration not stated), the activation is 4.44%. In the case of `Cc1ccc(C(=O)Nc2nc3ccc(Cl)cc3s2)o1`, the activation was -2.1%. On to `COc1ccc(CCNS(=O)(=O)c2ccc(Cl)s2)cc1OC`, for which the activation is 1.04%. As for `O=S(=O)(NCc1ccccc1Br)c1ccccc1Br`, the activation is -0.52%.

`O=C(CSc1nn(-c2ccc(F)cc2)c(=S)s1)NC1CCS(=O)(=O)C1` (configuration not stated): the activation is 3.28%. On to `CCNC(=O)c1cccc(NC(=O)C2CC(=O)N(CCc3ccccc3)C2)c1` (configuration not stated), for which the activation is 2.07%. `O=S(=O)(O)c1nc2ccccc2n1Cc1ccc(Cl)cc1Cl`: the activation is 3.2%. Take `O=C1CCN(Cc2ccc([N+](=O)[O-])cc2)CCN1[C@H](CO)Cc1ccccc1`: the activation is 0.87%. Turning to `Cc1cccc(/C=N/NC(=O)CNc2cccc3ccccc23)n1`, the activation was 46%.

Take `O=C(N/N=C\c1cccc(Br)c1)c1ccccc1-n1cccc1`: the activation was 64.9% (active). Turning to `COc1ccc(Cc2nnc(NC(=O)c3cc(OC)c(OC)c(OC)c3)s2)cc1OC`, the activation is 0.25%. `Cc1cccc(C)c1NC(=O)C1(C)c2cccc[n+]2CC(=O)N1Cc1cccs1` (configuration not stated): the activation was 1.93%. In the case of `O=C(O)CCN1C(=O)CC2(CCCCC2)C1=O`, the activation was -1.21%. Under `CC1CCc2sc3nc(N4CCN(CCO)CC4)n4ncnc4c3c2C1` (configuration not stated) stands 61.8% (active).

As for `CCC1C(=O)c2ccccc2N(C)C1=O` (configuration not stated), the activation was 9.44%. In the case of `O=C1CCc2cc(S(=O)(=O)Nc3ccc(C(F)(F)F)cc3)cc3c2N1CC3`, the activation was -2.33%. On to `COc1cc(S(=O)(=O)N2CCN=C2c2ccccc2)ccc1Cl`, for which the activation was 1.21%. For `COc1cc(SC#N)ccc1N=Cc1c(C)[nH]n(-c2ccc(C)cc2)c1=O`, the activation is 71.7% (active). Consider `Oc1c(Cl)cc(Cl)c(Cl)c1Cc1c(O)c(Cl)cc(Cl)c1Cl`, for which the activation is 0.28%. Under `O=C(/C=C/c1ccc(Cl)cc1)NCCCn1ccnc1` stands 7.43%; under `CC1(C)C(C=C(Cl)Cl)C1C(=O)NC(O)C(=O)c1ccccc1` (configuration not stated), -1.26%. `CC(=O)Nc1ccc(S(=O)(=O)NCCC(=O)N2CCN(c3ccccc3Cl)CC2)cc1`: the activation is 0.74%. Turning to `CCCCN(C)CCC(=O)Nc1ccc(Cl)cc1`, the activation is 0.37%.

For `O=C(NCCCn1ccnc1)c1cc(Br)c(Br)s1`, the activation was 57.3% (active). For the compound `O=C(NNC(=O)c1ccc(Cl)nc1)c1ccc(Br)cc1`, the activation was -2.45%. Under `COc1ccc(/C=N/NC(=O)c2ccc3c(c2)OCCO3)c(OC)c1` stands 2.32%.
